# Hits are enriched below; roughly 11% of the tested compounds scored in any of these assays.
# PNC inhibitor = High Content Assay for Compounds that inhibit the Assembly of the Perinucleolar Compartment; AID 2417, 2010; 140,000 tested, 3.1% active; activity change (PNC), negative = inhibition, % at 10 µM; PC3M PTB-GFP, PNC prevalence imaging, 16 h; active compounds read low;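 active = readout at or below -70, meaning at least 70% loss of cells showing the perinucleolar compartment, a nuclear body marking cancer cells; inconclusive = readout between -30 and a set limit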;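 note: plate controls were DMSO wells for no effect and camptothecin positive control wells for full effect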
#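 PC3M cells stably expressing PTB-GFP, 750–1000 cells/well, treated 16 h at 37 °C with compound (23 nl of library stock), in duplicate. After paraformaldehyde fixation and Hoechst stain, imaged at 20x; PNC prevalence scored by image analysis.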
# HPGD block = qHTS Assay for Inhibitors of HPGD (15-Hydroxyprostaglandin Dehydrogenase) | AID 894, 2007 | 150,000 tested, 4.3% active | purified HPGD, NADH fluorescence kinetic, PGE2 substrate | Potency, µM, for inactives: at the highest dose activity change, negative = inhibition, usual class: inhibitors; note: potency is the fitted concentration of half-maximal effect
# Target sequence (P15428 whole entry, looked up): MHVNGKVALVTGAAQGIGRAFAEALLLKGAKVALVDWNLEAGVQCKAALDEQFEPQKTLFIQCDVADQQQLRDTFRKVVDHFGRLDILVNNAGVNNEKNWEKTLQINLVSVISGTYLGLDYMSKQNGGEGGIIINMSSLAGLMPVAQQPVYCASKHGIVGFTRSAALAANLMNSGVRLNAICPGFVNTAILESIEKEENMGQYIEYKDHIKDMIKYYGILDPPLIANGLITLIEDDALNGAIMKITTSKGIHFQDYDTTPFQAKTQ
#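 NADH formation kinetics: reaction with 30 uM PGE2 and 1 mM NAD+ (final), 20 nM enzyme, Tris-HCl pH 8 with Tween 20, after 15 min compound preincubation at room temperature. Fluorescence change, last versus first of five reads.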
# ALDH1A1 block = qHTS Assay for Inhibitors of Aldehyde Dehydrogenase 1 (ALDH1A1). Potency, µM (highest dose often 75.3 µM), for the others: top-dose activity, negative = inhibition, actives largely listed as inhibitors. Purified ALDH1A1, NADH fluorescence, propionaldehyde substrate. Aldehyde dehydrogenase 1A1 (Homo sapiens), P00352. 220,000 tested, 7.3% active;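 note: potency is the fitted concentration of half-maximal effect; plate controls were no enzyme wells and a reference inhibitor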
# ALOX12 inhib = qHTS Assay for Inhibitors of 12-hLO (12-human lipoxygenase). Polyunsaturated fatty acid lipoxygenase ALOX12 (Homo sapiens), P18054. purified 12-hLO, xylenol orange hydroperoxide absorbance. Potency, µM (titrated, usually from 57.1 µM), for inactives: at the highest dose activity change, negative = inhibition, usual class: inhibitors. 150,000 tested, 0.12% active. AID 1452, 2008; active = well fitted curve in the direction sought with a large enough effect; inconclusive = small, poorly fitted or top-dose-only effect, or another doubt; inactive = no such curve, though single readings can be large; an effect the other way counts as inactive or inconclusive; note: potency is the fitted concentration of half-maximal effect; nearly all actives have a fitted effect of over 55% in size
#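 Purified human 12hLO (150 nM), preincubated 15 min with compound, then 40 uM arachidonic acid for 30 min, room temperature, Hepes pH 7.0 with 0.01% Triton X-100. Hydroperoxide detected by ferrous iron/xylenol orange; 573/405 nm absorbance ratio gives reaction progress.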
# IMPase cell inh = qHTS Assay for Identifying the Cell-Membrane Permeable IMPase Inhibitors. Inositol monophosphatase 1 (Rattus norvegicus), P97697. CHO-M1 cells, IP1 accumulation, HTRF TR-FRET ratio. inhibition (IP1 accumulation), % at 46.1 µM. 120,000 tested, under 10 active; active = well fitted curve in the direction sought with a large enough effect in the signal ratio, not every such curve was filed as active; inconclusive = small, poorly fitted or top-dose-only effect, or a change in a side signal; inactive = no such curve, though single readings can be large or run the other way; the % refers to the signal ratio;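 note: cells stimulated with carbachol in lithium chloride buffer; plate controls were DMSO basal wells for no effect and reference inhibitor wells for full effect; higher means more IMPase inhibition seen as more IP1 and lower FRET ratio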
# Target sequence (P97697 whole entry, looked up): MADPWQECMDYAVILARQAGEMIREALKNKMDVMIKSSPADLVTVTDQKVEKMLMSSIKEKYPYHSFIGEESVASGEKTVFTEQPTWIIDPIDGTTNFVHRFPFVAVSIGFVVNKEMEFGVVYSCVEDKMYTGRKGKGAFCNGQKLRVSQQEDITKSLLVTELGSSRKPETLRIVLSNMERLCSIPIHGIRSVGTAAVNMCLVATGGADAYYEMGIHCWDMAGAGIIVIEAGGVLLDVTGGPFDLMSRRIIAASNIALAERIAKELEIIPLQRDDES
#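 Elevated IP1 in lysates lowers TR-FRET signal (665/620 ratio and 620 channel reported). Cells were CHO-M1, given carbachol (50 uM as added) plus 50mM LiCl, pH 7.4, 30 min, 37C; compounds titrated up to 46 uM; AC50 by Hill equation.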
# IMPase Li inh = qHTS Assay for Identifying the Cell-Membrane Permeable IMPase Inhibitors: Potentiation with Lithium; Potency, µM (highest dose often 59.4 µM), inactives show top-dose activity, negative = IMPase inhibition, usual class: inhibitors; CHO-M1 cells, IP1 TR-FRET (IP-One), carbachol + lithium; 210,000 tested, 0.35% active; active = well fitted curve in the direction sought with a large enough effect; inconclusive = small, poorly fitted or top-dose-only effect, or another doubt; inactive = no such curve, though single readings can be large; an effect the other way counts as inactive or inconclusive;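 note: IP1 builds up when IMPase is blocked and the TR-FRET signal falls; potency is the fitted concentration of half-maximal effect; plate controls were basal vehicle for no effect and high inhibitor control for full effect; nearly all actives have a fitted effect of over 50% in size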
#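 CHO-M1, 2000 cells/well, 16–30 h culture; cpd + low Li+, 30 min 37C; lysis with d2-IP1/Eu-anti-IP1 Ab, 10 min RT; TR-FRET 665/620 ratio and 620 channel; AC50 via Hill.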
# * = called active by the depositor; ? = inconclusive; . = no result shown; [ ] = another dose, or the depositor's remark. Unless noted, calls come from the whole dose curve; as a rule, active = well fitted inhibition curve with a large enough effect (not every such curve was filed as active); inconclusive = small, poorly fitted or top-dose-only effect, or another doubt; inactive = no such curve, though single readings can be large or run the other way. Unless noted, % is set by controls: 0 for no effect and ±100 for the full control effect.
SMILES,PNC inhibitor,HPGD block,ALDH1A1 block,ALOX12 inhib,IMPase cell inh,IMPase Li inh
CCOC(=O)C1=C(N)Oc2c(c(=O)oc3ccccc23)C12C(=O)N(C)c1ccccc12 (centres undefined),-23.5,-2.8%,-6.9%,-2.8%,-2.2,-13.4%[38.3 µM]
Cc1ccc(OCC(=O)NCCN2CCN(C(=O)COc3ccc(C)cc3)CC2)cc1,-106.5*,-2.5%,?,0.0%,6.8,18.9%[38.3 µM]
CC(=O)c1ccc2c(c1)C1C(Cl)C(Sc3ccccc3[N+](=O)[O-])CC1C(c1ccccc1[N+](=O)[O-])N2 (centres undefined),?,?,?,?,20.0,-0.7%
CCOC(=O)C1=C(N)OC2=C(C(=O)CCC2)C12C(=O)N(CC(N)=O)c1ccccc12 (centres undefined),-14.5,-7.0%,4.1%,0.1%,0.6,6.1%[38.3 µM]
Nc1cccc2ccccc12,.,?,?,-5.9%,.,-1.8%
CC[C@@H](CO)NC(=O)[C@H]1C=C2c3cccc4[nH]cc(c34)C[C@H]2N(C)C1,.,?,?,-2.5%,0.7,11.8%
CC(C)(C)NC[C@H](O)c1ccccc1Cl,.,.,.,-1.5%,-6.3,.
Cc1cc(/C=C2\C(=O)NC(=O)N(c3ccc(F)cc3)C2=O)c(C)n1-c1ccc(C(=O)O)cc1,.,.,7.94µM*,.,.,-0.7%
C[C@H]1CCC[C@H](O)CCCCCc2cc(O)cc(O)c2C(=O)O1,4.3,-3.2%,?,-0.3%,5.6,2.8%[38.3 µM]
CC1=CC(c2ccccc2)NC(=S)N1 (centres undefined),131.4,12.6µM*,7.08µM*,-10.3%,.,?
O=C1NC(=O)N(Cc2ccccc2)C(=O)/C1=C\C=C\c1ccco1,.,.,3.16µM*,.,.,21.2%
CC[C@@H](CO)NC(=O)[C@@H]1C=C2c3cccc4c3c(cn4C)C[C@H]2N(C)C1,?,?,3.16µM*,-2.6%,.,18.2%
C[N+]1(C)[C@@H]2CC[C@H]1CC(OC(=O)[C@@H](CO)c1ccccc1)C2 (some centres undefined),.,-4.0%,10.3%[20.9 µM],-1.8%[25.6 µM],?,22.9%
Cc1ccc([N+](=O)[O-])cc1,.,-15.5%,-2.8%,0.9%,.,-12.0%
CCSc1nnc(C(N)Cc2ccccc2)o1 (centres undefined),52.5,0.4%,?,5.5%,-0.4,-16.8%[38.3 µM]
CN1CCN(Cc2ccccc2Sc2ccccc2)CC1,-86.0*,-5.7%,6.3%,-0.9%,.,23.1%
Cc1ccc(/C=C2/C(=O)NC(=O)N(CC3CCCO3)C2=O)s1 (centres undefined),-3.4,14.1µM*,10µM*,-3.2%,.,-3.8%
CC(N)(COP(=O)(O)Oc1ccccc1)C(=O)O (centres undefined),.,.,?,.,.,-4.5%
O=C(NCP(=O)(O)O)c1cccnc1,.,-3.5%,7.5%[13.5 µM],-3.6%[11.4 µM],.,-1.3%
CCOP(=S)(OCC)SCSC(C)(C)C,.,-8.9%,?,-2.0%,.,36.2%
CCSc1nnc([C@@H](N)Cc2ccccc2)o1,?,-9.3%,15µM*,2.4%,-2.4,-2.3%[38.3 µM]
O=C1/C(=C\c2cc3c(cc2Cl)OCO3)N2CCC1CC2,19.8,28.2µM*,-9.7%,15.0%,.,-8.4%
c1ccc(CCN2CCOCC2)nc1,.,-2.2%,-5.6%[13.5 µM],3.7%[11.4 µM],.,2.7%
Cc1ccc2c(c1)C1CN(C)CCC1N2C(=O)c1ccc(Br)o1 (centres undefined),-17.4,-16.1%,22.4µM*,-3.0%,-1.3,50.2%[38.3 µM]
O=C(CNC(=O)c1ccccc1)NCC(=O)OCC(=O)c1ccc([N+](=O)[O-])cc1,-10.1,-6.0%,0.891µM*,-6.8%,1.1,3.4%
SMILES,PNC inhibitor,HPGD block,ALDH1A1 block,ALOX12 inhib,IMPase cell inh,IMPase Li inh
CN(C)c1ccc(/C=C2/C(=O)NC(=O)N(CCc3ccc(F)cc3)C2=O)cc1,-20.5,10µM*,0.631µM*,-15.1%,.,1.1%
O=C(Nc1ccc(OC(=O)N2CCCCC2)cc1)N1CCOCC1,.,.,?,.,.,8.6%
C=CCN1C(=O)/C(=C\c2ccc(N3CCOCC3)o2)C(=O)NC1=S,4.9,-23.1%,17.8µM*,-2.9%,.,4.9%
CN1C(=O)C(=Cc2coc3ccccc3c2=O)C(=O)N(C)C1=O,.,.,0.891µM*,.,.,.
O=C1NC(=O)N(Cc2ccccc2)C(=O)/C1=C/N1CCCc2ccccc21,48.4,-24.0%,8.91µM*,-6.4%,-1.9,-3.4%
CN1C(=O)/C(=C\c2ccc(N3CCCCC3)o2)C(=O)NC1=S,?,-18.3%,?,-0.4%,3.0,24.0%[38.3 µM]
CC1CC2OC2/C=C\C=C/C(=O)Cc2c(Cl)c(O)cc(O)c2C(=O)O1 (centres undefined),.,17.8µM*,22.4µM*,-3.9%[0.00818 µM],.,22.7%
O=C1C=CC(=O)C(Cl)=C1,.,1µM*,1.78µM*,?,.,20.6%
CCCCN1C(=O)/C(=C/c2ccc(N3CCCCCC3)cc2)C(=O)NC1=S,-20.4,-14.5%,0.199µM*,-11.6%,-5.1,6.4%
COc1ccc(/C=C2/Sc3ccc(C(=O)N4CCc5ccccc5C4)cc3NC2=O)cc1,19.8,15.8µM*,-7.5%,-2.8%,.,1.9%
CN(C)CC1CSCCC1(O)c1ccccc1 (centres undefined),-26.7,1.2%,12.6µM*,-1.4%,4.2,-10.5%
COc1ccc(/C=C2\C(=O)NC(=S)N(C)C2=O)cc1C,.,.,7.94µM*,.,.,8.2%
OCCBr,.,-3.0%,5.0%,-2.8%,.,-12.7%
CN1CCN(c2ccc(Cl)cc2N)CC1,.,.,10.3%,.,.,1.8%
CC(C)CN(CC(C)C)c1ccc(C=C2C(=O)NC(=S)NC2=O)cc1[N+](=O)[O-],4.5,8.91µM*,11.2µM*,?,5.3,7.5%[38.3 µM]
Cc1ccccc1-n1c(C)cc(/C=C2/C(=O)NC(=O)N(Cc3ccco3)C2=O)c1C,23.3,-18.4%,3.55µM*,-3.7%,9.5,21.4%
Cc1ccc2c(c1)C1CN(C)CCC1N2C(=O)c1cn(-c2ccccc2)nc1-c1ccccc1 (centres undefined),.,.,3.2%,.,.,11.1%
c1cc(CCN2CCCCC2)ccn1,.,-5.3%,11.1%[13.5 µM],-4.2%[11.4 µM],.,-5.8%
O[N+]1=CC=CCC1=S.On1ccccc1=S.[Zn],.,?,2.82µM*,-24.6%,.,16.4%

# Compound activity deposited in PubChem BioAssay by National Center for Advancing Translational Sciences (NCATS).
